Test results from PubChem BioAssay (EPA / NIEHS).
The source holds several records for some structures; these can differ, active in one and inactive in another. Active and inactive are the calls of the source. Rule for the calls: active = hit-call score of the fitted dose curve at least 0.9, where 1 is the maximum; inactive = score below 0.9.

Assay: ATG_AP_1_CIS: Attagene CIS-FACTORIAL HepG2 Assay for human Activator Protein 1 (AP-1) (AID 2282931)
Conditions: HepG2 Attagene cis-factorial AP-1 reporter mRNA; actives raise or lower the signal
Protocol: ATG_CIS is a cell-based, multiplexed-readout assay that uses HepG2, a human liver cell line, with measurements taken at 24 hours after chemical dosing in a 24-well plate.ATG_AP_1_CIS is one of 52 assay component(s) measured or calculated from the ATG_CIS assay. It is designed to make measurements of mRNA induction, a form of inducible reporter, as detected with fluorescence intensity signals by Reverse transcription polymerase chain reaction (RT-PCR) and Capillary electrophoresis technology.Data from the assay component ATG_AP_1_CIS was analyzed into 1 assay endpoint. This assay endpoint, ATG_AP_1_CIS, was analyzed with bidirectional fitting relative to DMSO as the negative control and baseline of activity. Using a type of inducible reporter, measures of mRNA for gain or loss-of-signal activity can be used to understand the reporter gene at the transcription factor-level as they relate to the gene FOS and JUN. Furthermore, this assay endpoint can be referred to as a primary readout, because this assay has produced multiple assay endpoints where this one serves a reporter gene function. To generalize the intended target to other relatable targets, this assay endpoint is annotated to the dna binding intended target family, where the subfamily is basic leucine zipper.
Human liver HepG2 cells are transiently transfected with multiple reporter transcription units (MRTUs) in 6-well plates using FuGene 6 reagent (Roche; 3 ml FuGene/1 mg DNA). The MRTU constructs are regulated by a cis-regulating element (promoter). […] A major difference between the CIS and TRANS system is that in CIS activities of endogenous TFs are measured, whereas the TRANS assay evaluates changes in activities of exogenous, chimeric NR-Gal4 proteins. […] At the end of 24 hour incubation, total RNA was isolated using TriZol reagent (Invitrogen). The isolated RNA is then reverse-transcribed using oligo(dT) primer and Mo-MLV reverse transcriptase (Invitrogen) with DNAse I (Ambion) treatment for 30 min. The one-tenth of the produced cDNA was amplified by PCR using Taq DNA polymerase (Invitrogen) and two reporter sequence-specific primers. The PCR products were fluorescently labeled by primer extension with 6-arboxyfluorescein (6-FAM) 5'-labeled reporter sequence-specific primer (2 min at 95 C, 20 s at 68 C and 10 min at 72 C) and these products were digested with 5U of HpaI (New England Biolabs) for 2h at 37 C. The fragments were purified using Qiaquick PCR columns (Qiagen), analyzed on an ABI 3130xL genetic analyzer (Applied Biosystems) with peak positions identified by using a set of X-rhodamine (ROX)-labeled MapMarker1000 molecular weight standards (BioVentures). The raw capillary electrophoresis data was processed using Attagraph software (Attagene).

Row | SMILES | outcome | AC50
1 | COC(=O)c1ccc(I)cc1S(=O)(=O)NC(=O)Nc1nc(C)nc(OC)n1 | inactive | –
2 | CC1(C)C(C=C(Cl)Cl)C1C(=O)OCc1cccc(Oc2ccccc2)c1 (stereo not given) | inactive | –
3 | CC(C)CCCCCCc1ccc(O)cc1 | inactive | 17 µM (active)
4 | O=C(Nc1ccc([N+](=O)[O-])cc1Cl)c1cc(Cl)ccc1O | – | 1.01 µM (active)
5 | CCNc1nc(N)nc(Cl)n1 | inactive | –
6 | CCCCOCCOCCOCc1cc2c(cc1CCC)OCO2 | – | 50 µM (active)
7 | COC(=O)c1ccc(CNS(C)(=O)=O)cc1S(=O)(=O)NC(=O)Nc1nc(OC)cc(OC)n1 | inactive | –
8 | CCCCOC(=O)[C@@H](C)Oc1ccc(Oc2ccc(C(F)(F)F)cn2)cc1 | inactive | –
9 | O=C(O)c1ccccc1 | inactive | –
10 | Oc1ccc(C(c2ccc(O)cc2)C(Cl)(Cl)Cl)cc1 | inactive | –
11 | CCN(CC)C(=O)c1cccc(C)c1 | inactive | –
12 | COc1c(Cl)ccc(Cl)c1C(=O)O | inactive | –
13 | COC(=O)c1cccc(C)c1S(=O)(=O)NC(=O)Nc1nc(OCC(F)(F)F)nc(N(C)C)n1 | inactive | –
14 | CCCCCOC(=O)COc1cc(N2C(=O)C3=C(CCCC3)C2=O)c(F)cc1Cl | inactive | –
15 | CCSC(=O)N(CC(C)C)CC(C)C | inactive | –
16 | CCCCC(CC)COC(=O)c1ccccc1C(=O)O (stereo not given) | inactive | –
17 | COC(=O)c1ccccc1C(=O)O | inactive | –
18 | S=C(S)NCCNC(=S)S.[Mn+2].[S-]C([S-])=NCCN=C([S-])[S-].[Zn+2] | inactive | 20.7 µM (active) [middle of 4 runs]

Row | SMILES | outcome | AC50
19 | CN(C)C(=O)Nc1ccc(Cl)c(Cl)c1 | inactive | 27.7 µM (active)
20 | CCC(C)OC(=O)N1CCCCC1CCO (stereo not given) | inactive | –
21 | CCCOC(=O)c1ccc(C(=O)OCCC)nc1 | inactive | –
22 | CC(C)(C)[C@@H](O)[C@@H](Cc1ccc(Cl)cc1)n1cncn1 | – | 13.5 µM (active)
23 | CC(C)(c1ccc(O)cc1)c1ccc(O)cc1 | inactive | –
24 | C#CCOC(=O)[C@@H](C)Oc1ccc(Oc2ncc(Cl)cc2F)cc1 | inactive | –
25 | COc1nc(C)nc(NC(=O)NS(=O)(=O)c2ccccc2OCCCl)n1 | inactive | –
26 | O=C(c1ccc(O)cc1O)c1ccc(O)cc1O | inactive | –
27 | N#CSCSc1nc2ccccc2s1 | inactive | 3.02 µM (active)
28 | CCCCOC(=O)C(C)Oc1ccc(Oc2ccc(C(F)(F)F)cn2)cc1 (stereo not given) | inactive | –
29 | CCOC(=O)C(C)Oc1ccc(Oc2cnc3cc(Cl)ccc3n2)cc1 (stereo not given) | inactive | –
30 | CCOC(=O)C(C)Oc1ccc(Oc2nc3ccc(Cl)cc3o2)cc1 (stereo not given) | inactive | –
31 | CCCOC(=O)NCCCN(C)C | inactive | –
32 | CCCCC(CC)CN1C(=O)C2C3C=CC(C3)C2C1=O (stereo not given) | – | 69.6 µM (active)
33 | N[C@@H](Cc1cc(I)c(Oc2ccc(O)c(I)c2)c(I)c1)C(=O)O | inactive | 22.6 µM (active)
34 | CCCN(CCC)c1c([N+](=O)[O-])cc(C(F)(F)F)c(N)c1[N+](=O)[O-] | – | 63 µM (active)
35 | CCN(Cc1c(F)cccc1Cl)c1c([N+](=O)[O-])cc(C(F)(F)F)cc1[N+](=O)[O-] | – | 28.9 µM (active)
